Assay results published in PubChem BioAssay.
“And” between values parts separate entries of the source, which are not always exact repeats. Equal entries are not always repeated. The source made the active and inactive calls.

Test: PSAC antagonists in infected red cells, primary screen, cell-based, P. falciparum Indochina, OD700, 2 h (AID 1155);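 also: lysis reports solute entry through the parasite surface anion channel PSAC; channel blockers reduce lysis of infected cells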
Conditions: P. falciparum Indochina infected erythrocytes, osmotic lysis OD700; higher = more signal, called active from +8 up or from −8 down

z-score, inactive:
O=C1C[C@]2(c3ccc([N+](=O)[O-])cc3)C(=O)N(Cc3ccccc3)c3cc(CO)ccc3[C@H]2N1C1CCCCC1 -0.198 and 1.01
CC(C)=CCCC(C)=CCON=C1C[C@@H](O)[C@@H](O)[C@@H]2[C@@H]3C(=O)N([C@@H](C)c4ccccc4)C(=O)[C@@H]3CC[C@H]12 0.362
C[C@@H]1CC[C@H]2C(=O)NC[C@@H](O)CN2[C@H]1c1ccc(Br)cc1 -0.0378 and 0.0974
COc1ccc(O[C@H]2C=C[C@@H](c3ccccc3)O[C@@H]2COC(=O)CCC(C)=NO[C@H](C)c2cn([C@H](CO)Cc3ccccc3)nn2)cc1 1.6 and 2.16
C=CCN(CCCC)C(=O)C(c1cccs1)N(C(=O)/C=C\C(=O)O)c1c(Cl)cccc1CO (stereo not given) -0.0165 and -0.14
CC(CO)N1C(=O)[C@@H]2C3C(=O)OCCC=C[C@H]3OC23C=CCN(c2ccc(Cl)cc2)C(=O)[C@@H]13 (stereo not given in full) 1.02 and 0.352
C=CCN(C(=O)C(c1cccs1)N(CCOCCO)C(=O)/C=C\C(=O)O)C(C)(C)C (stereo not given) -0.172 and -0.307
C=C[C@H](OC)[C@@H](O)c1ccc(O)c(F)c1 0.125 and 0.702
CC(CO)N1C(=O)[C@@H]2C3C(=O)OCCC=C[C@H]3OC23C=CCN(C(C)(C)C)C(=O)[C@@H]13 (stereo not given in full) -0.27 and 0.449

Test: osmotic lysis modulators in infected erythrocytes, primary screen, PSAC antagonist project, cell-based, P. falciparum Indochina, OD700, 3 h (AID 1156)
Conditions: higher = more signal, called active from +8 up or from −8 down

z-score, inactive:
COC(=O)C1=C(C)N(Cc2ccccc2)[C@]23O[C@](C(=O)OC)(C(=O)N2[C@@H]1c1ccccc1)[C@@H](C(=O)OC)[C@H]3C(=O)OC 0.285 and -0.414
CO[C@@H]1COC(=O)CC=C[C@H](C)COC(=O)[C@H](C)NC(=O)CC=C[C@H]1C 0.599
COC(=O)C1=C(C)N(Cc2ccccc2)C2=C(C(C)=O)[C@H](c3ccccc3)[C@@](O)(C(=O)OC)C(=O)N2[C@@H]1c1ccccc1 1.2 and -1.16
C[N+](C)(C)CCCCNC(=O)[C@H]1C[C@H]2C(=O)N[C@@H](CCCC[N+](C)(C)C)C(=O)N2[C@H]1c1cccc(OCCO)c1 -0.706 and 0.0108
CCOC(=O)NN=C1C[C@@H](O)[C@@H](O)[C@@H]2[C@@H]3C(=O)N(Cc4ccc5c(c4)OCO5)C(=O)[C@@H]3CC[C@@H]12 1.34
C[N+](C)(C)CCCCNC(=O)[C@H]1C[C@H]2C(=O)N[C@@H](CCCC[N+](C)(C)C)C(=O)N2[C@H]1c1ccc(O)cc1 -1.78 and -0.688
O=c1n(-c2ccccc2)c(=O)n2n1CC[C@@H]1C(=NOC[C@@H](O)COCc3ccco3)[C@H]3O[C@H]3[C@@H](O)[C@@H]12 1.74 and 0.238
C=C[C@@H](C)[C@H](O)c1ccc(O)c2ccccc12 -0.198 and -0.13
COC(=O)C1=C(C)N(Cc2ccccc2)C2=C(C(C)=O)C[C@@](O)(C(=O)OC)C(=O)N2[C@@H]1c1ccccc1 0.0531 and -0.0986
CCC[C@@H]1C[C@@]1(CCC)[C@@H](NC(=O)c1ccc(-c2ccccc2)cc1)c1cccc(Cl)c1 0.364 and 0.0717
C=CCN(CCCC)C(=O)C1N(CCOCCO)C(=O)C2C(C(=O)O)C3C=CC21O3 (stereo not given) -0.668 and -0.506
C=CCN(Cc1ccccc1)C(=O)C1N(CCOCCO)C(=O)C2C(C(=O)O)C3C=CC21O3 (stereo not given) -1.39 and -0.519
C=CC[C@@H](O)c1ccc(O)c2ccccc12 -0.379 and -0.519
CO[C@@H]1C=CCC(=O)N2CCC[C@H]2C(=O)OC[C@H](C)C(=O)OC[C@H]1C -0.355
CN1C(=O)C2CC=C([C@H]3Oc4ccccc4S(=O)(=O)N4CCC[C@@H]34)CC2C1=O (stereo not given in full) -0.0363 and 0.15
CCOC(=O)c1ccc(NC(=O)O[C@H]2[C@H](OC(=O)Nc3ccccc3)[C@@H](OC(=O)Nc3ccccc3)[C@@H](OC)O[C@@H]2CO)cc1 0.199 and 1.28
